High-throughput results: PubChem BioAssay, Johns Hopkins Ion Channel Center
A selection: hits, their analogues and other compounds. The true share with any hit is near 1.6%.
KCNQ2 inh = rat KCNQ2 potassium channel inhibitors, primary screen, cell-based, CHO-K1, FluxOR thallium flux, B-score; 20 min; hits give low values; B-score at 10 µM; 310,000 compounds, 1.1% hits; AID 2156, 2009;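 active = fluorescence ratio B-score at most minus 3 library SDs, with starting brightness B-score within 2 library SDs, cut at about -5.5 in these data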
Target sequence (O88943 whole entry, looked up): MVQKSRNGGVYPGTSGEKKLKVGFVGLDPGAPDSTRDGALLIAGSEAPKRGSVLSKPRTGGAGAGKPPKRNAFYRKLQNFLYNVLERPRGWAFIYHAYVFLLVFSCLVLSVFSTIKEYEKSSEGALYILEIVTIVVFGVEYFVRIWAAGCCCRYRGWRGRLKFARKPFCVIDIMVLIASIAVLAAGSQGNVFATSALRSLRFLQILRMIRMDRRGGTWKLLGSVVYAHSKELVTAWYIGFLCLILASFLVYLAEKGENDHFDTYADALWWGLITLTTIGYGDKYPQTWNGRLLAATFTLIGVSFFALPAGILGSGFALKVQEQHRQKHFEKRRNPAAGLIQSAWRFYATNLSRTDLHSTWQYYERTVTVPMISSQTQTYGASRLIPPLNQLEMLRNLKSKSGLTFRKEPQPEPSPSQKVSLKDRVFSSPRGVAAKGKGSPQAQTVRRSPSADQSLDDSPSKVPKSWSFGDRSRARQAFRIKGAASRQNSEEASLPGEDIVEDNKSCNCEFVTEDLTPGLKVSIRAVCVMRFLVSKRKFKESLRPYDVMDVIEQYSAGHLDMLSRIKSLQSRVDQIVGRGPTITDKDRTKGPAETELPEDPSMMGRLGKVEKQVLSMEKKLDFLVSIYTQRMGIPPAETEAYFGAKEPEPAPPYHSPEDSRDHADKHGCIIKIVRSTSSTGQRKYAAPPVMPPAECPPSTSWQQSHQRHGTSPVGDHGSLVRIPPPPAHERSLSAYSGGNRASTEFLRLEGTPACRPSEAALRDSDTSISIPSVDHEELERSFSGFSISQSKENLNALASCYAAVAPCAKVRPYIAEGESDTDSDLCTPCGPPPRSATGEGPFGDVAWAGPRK
KCNQ2 pot = potentiators of rat KCNQ2 potassium channel | Potassium voltage-gated channel subfamily KQT member 2 (Rattus norvegicus), O88943 | CHO-K1 KCNQ2, FluxOR thallium flux fluorescence; hits give high values | B-score at 10 µM | 310,000 compounds, 0.54% hits | AID 2239, 2010;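 active = fluorescence ratio B-score at least 3 SD of library B-scores, with initial fluorescence B-score within 3 of them, cut at about 5.3 in these data; same plate scores as AID 2156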;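 note: B-score of peak minus minimum over baseline fluorescence ratio after K+ and Tl+ stimulus; positive B-score means potentiation of KCNQ2 with more thallium influx and brighter signal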
Hits are given with their value; i = inactive; nt = not tested or not shown.

SMILES | KCNQ2 inh | KCNQ2 pot
O=C(Nc1nc(=S)ss1)c1ccc(Cl)cc1Cl | i | 17
CCOC(=O)C1CCN(C(c2cc3ccc(C)c(C)c3[nH]c2=O)c2nnnn2C2CCCCC2)CC1 (configuration not stated) | i | nt
CCCc1nc(NCc2ccccc2)c(C#N)c2c1CCCC2 | i | nt
COc1ccc(CCNC(=O)CN2CCCc3ccccc32)cc1OC | i | nt
COc1ccc(-c2csc3ncnc(N4CCN(c5cccc(Cl)c5)CC4)c23)cc1 | -6.07 | i
Cc1ccc(Cl)cc1Nc1nc(-c2sc(NC(=O)c3ccco3)nc2C)cs1 | i | nt
N/C(=N\OC(=O)c1cccc2ccccc12)c1ccc(Br)cc1 | -5.6 | i
COc1ccc(C=O)cc1COc1ccc([N+](=O)[O-])c(C)c1 | -6.82 | i
CCCCOc1ccc(C(=O)OC2CC(C)N(C)CC2C)cc1 (configuration not stated) | i | nt
Nc1ccc(OCCc2ccccc2)cc1 | i | i
Cc1cccc(-n2cc(CN(C)Cc3nccn3C)c(-c3cccc(F)c3)n2)c1 | -6.71 | i
COc1ccc(NC(=O)c2c3c(nc4ccccc24)CCC3)cc1 | i | nt
O=C(c1cnn2c(C(F)(F)F)cc(-c3ccco3)nc12)N1CCCCCC1 | i | i
COc1cc(CNc2ccc(N3CCN(C(C)=O)CC3)cc2)ccc1OCc1ccccc1 | i | nt
CCCc1cc(C(=O)Nc2cc(OC)c(Cl)cc2OC)no1 | i | i
CCCCOC(=O)n1c(=S)oc2cc(Cl)ccc21 | i | i
CN(CCCS(=O)(=O)[O-])c1ccc(/C=C/c2ccc3ccccc3[n+]2C)cc1 | i | nt
COC(=O)c1ccc(OC)c(CSc2nnc(COc3cccc(C)c3)o2)c1 | -6.1 | i
CC1=C(C(=O)Nc2ccccc2)C(c2ccco2)C(C#N)=C(SCc2ccccc2)N1 (configuration not stated) | -6.5 | i
CCOC(=O)c1c(C)[nH]c(C)c1S(=O)(=O)N1CCN(c2ccc([N+](=O)[O-])cc2)CC1 | i | nt
O=C(c1cc2c(s1)-c1ccccc1OC2)N1CCc2ccccc2C1 | -5.57 | i
Cc1cccn2c(=O)c3cc(C(=O)NC4CCCCCC4)sc3nc12 | i | nt
Cc1ccc(Cl)cc1N1CCN(C(=O)C(C)n2ncn3cccc3c2=O)CC1 (configuration not stated) | -5.8 | i
CN(C(=O)c1nn(C)c2c1CSc1ccccc1-2)c1ccc(F)cc1 | -6.5 | i
COCC(=O)Nc1cc(C)cn(Cc2c(F)cccc2Cl)c1=O | i | i
SMILES | KCNQ2 inh | KCNQ2 pot
CCOC(=O)CC(=O)CSc1nc2c(sc(=S)n2-c2ccccc2)c(=O)[nH]1 | i | i
N#CCSc1nc2scc(-c3cccs3)c2c(=O)n1CCc1ccccc1 | -7 | i
Cc1ccc(S(=O)(=O)N2Cc3ccccc3CC2C(=O)Nc2ccc3c(c2)OCO3)cc1 (configuration not stated) | -5.64 | i
O=C(CNCc1ccccc1)Nc1ccccc1-c1ccccc1 | i | nt
CCOC(=O)c1c(NC(=O)C(Sc2ccccc2)c2ccccc2)sc(C(N)=O)c1C (configuration not stated) | i | nt
CC(C)(C)c1nc(SCC(=O)NCc2ccco2)c2ccccc2n1 | i | i
O=C(NC1=NCCS1)c1cc(-c2cccc(Br)c2)nc2ccccc12 | i | nt
Cc1cc(C(=O)N2CCCCCC2)cs1 | i | nt
CSCC[C@H](NC(=O)OC(C)(C)C)c1nnc(SCc2cccc(F)c2)o1 | i | nt
O=C(CCc1ccc(CCC(=O)c2cccs2)s1)c1cccs1 | -6.77 | i
Cc1cccc(NC(=O)CSc2nnc(-c3ccco3)n2CC2CCCO2)n1 (configuration not stated) | i | nt
O=C(CN(C(=O)Cn1nnc(-c2ccc(F)cc2)n1)c1cnc2ccccc2c1)NCC1CCCO1 (configuration not stated) | i | nt
Cc1cc(-c2csc(N)n2)c(C)n1C | i | nt
COc1ccc(N2CCN(c3ncnc4scc(-c5ccc(C)cc5)c34)CC2)cc1 | i | i
CCCCN1C(=O)C(NC(C)=O)c2cc(Br)ccc21 (configuration not stated) | i | nt
O=C(COc1ccc(Cc2ccccc2)cc1)c1ccc(F)cc1 | i | 6.69
O=C(N1CCC(n2nc(-c3ccccc3)oc2=O)CC1)C1(c2ccc(Cl)cc2)CC1 | -8.2 | i
Cc1ccc(CNC(=O)CCc2c(C)[nH]c(=O)c(C#N)c2C)cc1 | i | i
COc1ccccc1NC(=O)c1ccc(COc2ccccc2OC)o1 | i | nt
COc1ccccc1N1CCN(C(=O)c2c(C)cc(=O)oc2C)CC1 | i | i
COc1ccc(NC(=O)COC(=O)CC23CC4CC(CC(C4)C2)C3)c([N+](=O)[O-])c1 | -6.08 | i
CN(C(=O)COC(=O)C(Cc1ccccc1)NC(=O)c1ccccc1)c1ccccc1 (configuration not stated) | -5.67 | i
COC(=O)CSc1ccccc1C(=O)OC | i | nt
COC(=O)CCc1ccc(O)cc1 | i | i
COc1ccc(C2CC(C)(c3ccc(OC)cc3OC)Nc3ccccc3N2)c(OC)c1 (configuration not stated) | -6.4 | i
SMILES | KCNQ2 inh | KCNQ2 pot
O=C(c1cc2c(=O)oc3ccccc3c2s1)N1CCOCC1 | i | nt
COc1ccc(C(C)(C)NC(=O)C2CCC(=O)N(CCCN3CCCC3=O)C2)cc1 (configuration not stated) | i | nt
COc1ccc(/C(C)=N/Nc2ccc(C(=O)O)cc2)c(OC)c1 | i | nt
C=CCNC(=S)NNC(=O)CCC(O)COCCC(C)C (configuration not stated) | i | nt
Cc1ccc(S(=O)(=O)N(CC(=O)NCc2ccco2)Cc2ccc(F)cc2)cc1 | -7.3 | i
O=C(Cc1ccc([N+](=O)[O-])cc1)N/N=C/c1ccc([N+](=O)[O-])o1 | i | nt
CC1CCN(C(=O)CCNS(=O)(=O)c2ccccc2)CC1 | i | i
Cc1cccc(C)c1NC(=O)CN(C)C(=O)c1ccccc1C(=O)N(C)Cc1ccccc1 | -6.6 | i
COc1ccc(Cc2nnc(NC(=O)C3CC(=O)N(c4ccccc4C)C3)s2)cc1OC (configuration not stated) | i | nt
COc1ccc(NC2CCCN(C(=O)CCc3scnc3C)C2)cc1 (configuration not stated) | i | nt
O=C(CSc1nc2ccccc2o1)Nc1ccc(N2CCOCC2)cc1 | i | nt
Cn1c2ccccc2c(=O)c2c(=O)n(C3CCCCC3)c(-c3ccco3)nc21 | i | 6.7
O=C1C(Cl)=C(Nc2ccccc2)C(=O)c2ccccc21 | i | nt
COc1ccc(NC(=O)CN(C)CC(=O)Nc2cccc(C(C)=O)c2)cc1 | i | nt
O=C(CSCc1ccc(F)cc1)NCc1ccc2c(c1)OCO2 | i | nt
C(#Cc1ccccc1)CN1CCCCC1 | i | 6.3
Cc1ccccc1Nc1nc(N)nc(COC(=O)CC2CC3CCC2C3)n1 (configuration not stated) | i | 20
COc1ccc(/C=N/NC(=O)c2ccc[nH]2)cc1 | -6.08 | i
Cc1nc(NC(=O)C23CC4CC(CC(C4)C2)C3)sc1Cc1ccc2c(c1)OCO2 | i | 21
O=C(N/N=C/C=C\c1ccco1)c1cccs1 | i | nt
CCc1[nH]c(=S)c(C#N)c2c1CCCC2 | i | i
O=C(O)c1cc(-c2cccs2)nn1-c1ccccc1 | i | nt
